Source: PubChem (several laboratories)
ABHD5-PLIN5 inh: inhibitors of human ABHD5-perilipin-5 interaction. Split G. princeps luciferase complementation, luminescence, 4 h. inhibition, % at 4 µM. 0.78% of 360,000 active;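 active = inhibition above the mean inhibition across every tested compound plus 3 SD, cut at about 22% in these data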;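 also: 0% = DMSO only wells and the 100% control is not disclosed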
m5-HT2A agonist: agonists of mouse serotonin 5-HT2A receptor (HTR2A). P35363. CHO-K1 mHTR2A beta-arrestin complementation, luminescence; percent of 30 µM serotonin response. activation, % at 7.6 µM. 0.66% of 360,000 active;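 active = activation above a run cutoff, the mean activation of all tested compounds plus 3 SD, cut at about 14% in these data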;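 also: 0% = plate median of compound wells and 100% = 30 µM serotonin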
TLR4-MyD88 BLA: inhibitors of human TLR4-MyD88 binding; AID 861; inhibition, % at 8.4 µM; HeLa CL3-4 TLR4/MyD88 BLA complementation, FRET ratio; 0.18% of 200,000 active; O00206+Q99836; in the data active = inhibition above about 25%;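 also: 0% = vehicle and 100% = reference inhibitor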
CRFR2-BP antag: CRF-BP/CRF-R2 complex antagonism. HEK293 CRF-R2/CRF-BP, CRF-induced calcium fluorescence. 0.59% of 350,000 active. AID 588475. inhibition, % at 11.8 µM;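 active = inhibition of the ligand-induced calcium signal above about 50% at the single tested concentration, limit read from the data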
NOD2-RIPK2 inh: NOD2-RIPK2 protein interaction inhibition; inhibition, % at 4.98 µM; CHO BLA complementation NOD2-RIPK2, CCF4 ratio; O43353; 0.38% of 360,000 active; in the data active = inhibition above about 21%;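 also: 0% = vehicle only and 100% = reference blocker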
TLR9-MyD88 block: blocks human TLR9 binding to MyD88 | Q9NR96+Q99836 | CHO BLA complementation TLR9-MyD88, CCF4 FRET ratio | inhibition, % at 4.98 µM | 0.21% of 340,000 active | AID 504734;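 active = inhibition above the mean over all tested compounds plus 3 SD, cut at about 21% in these data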;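 also: 0% = DMSO only wells and 100% = clavulanate BLA inhibitor control wells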
* = called active by the depositor; . = no result shown. Sampled rows, rich in hits. Any-hit rate of the full collection: about 2.4%.

SMILES	ABHD5-PLIN5 inh	m5-HT2A agonist	TLR4-MyD88 BLA	CRFR2-BP antag	NOD2-RIPK2 inh	TLR9-MyD88 block
c1ccc(C(c2nnnn2Cc2cccs2)N2CCN(C3CCCC3)CC2)cc1 (stereo not drawn)	0.1	-6.9	-5.3	65.1*	-1.8	-4.3
O=C(/C=C/c1cccc([N+](=O)[O-])c1)n1cnc2ccccc21	23.1*	1.9	-3.1	-54.9	0.3	.
O=C(Nc1nccs1)c1csc([C@H]2C[C@H](O)[C@@H](CO)O2)n1	0.9	-1.6	.	.	-13.2	.
COc1ccc(C(=O)C(CCC(CNC(C)(C)C)C(=O)c2ccc(OC)cc2)CNC(C)(C)C)cc1 (stereo not drawn)	41.4*	-1.3	-0.8	-59.7	16.2	16.2
COc1ccc(C(=O)/C(C#N)=N/Nc2ccc([N+](=O)[O-])cc2)cc1	3.8	-2.3	5.8	71.3*	4.1	3.1
CN(Cc1ccccc1)C(=O)Cn1nnc(-c2ccccc2)c1COc1ccc2ccccc2c1	4.8	1.6	.	.	-7.4	.
Cc1cc(C(=O)N2CCCC(C)(C(=O)NS(=O)(=O)C3CC3)C2)n(C(C)(C)C)n1 (stereo not drawn)	0.7	-0.1	.	.	-3.7	.
O=C(COC(=O)C1CCN(S(=O)(=O)c2ccc3c(c2)OCCO3)CC1)NC1CCS(=O)(=O)C1 (stereo not drawn)	-6.5	0.7	.	114.7*	2.3	2.1
CCCCN(c1ccc(C(=O)OC)cc1)S(=O)(=O)c1ccccc1	-4.8	-7.7	-4.8	62.8*	-5.9	-2.5
COc1ccccc1C(=O)COC(=O)c1c(-c2ccccc2)noc1C	-11.7	-2.1	.	50.2*	-15.4	-15.2
Cc1ccc2cccc(NC(=S)NC(=O)c3ccccc3)c2n1	3.6	5.2	-6.4	-100.8	4.1	-2.6
O=C(C[C@H]1CC[C@@H]2[C@H](COC[C@@H](O)CN2Cc2cccc(F)c2)O1)NCC1CCCCC1	9.2	-2.7	.	.	0.4	.
CCOC(=O)[C@]12CCC=C1N(Cc1cccc3ccccc13)C(=O)[C@H](CC(=O)N1CCOCC1)C2	-5.4	1.3	.	.	-4.8	.
C=CCOc1nc2c(c(=O)n(Cc3ccc(Cl)c(Cl)c3)c(=O)n2C)n1C	-1.1	1.0	6.8	50.6*	10.4	-5.1
Cc1cccc(OCCCC(=O)NC(C)C)c1	-2.2	-1.0	-5.0	81.6*	-3.4	-5.7
C=CCN1C(=O)/C(=C/C(=O)OC)S/C1=N\NC(=O)c1ccccc1	22.6*	3.2	.	-9.8	9.0	.
O=C(Nc1cccc2c1CCCC2)c1cc(C2CCCCN2C(=O)CCCc2ccccc2)on1 (stereo not drawn)	-0.8	-7.0	.	.	-19.1	.
O=C(CCC(=O)N1CCOc2ccccc21)NC1CCCCCC1	-2.3	1.4	.	74.4*	-6.2	14.4
C=CCn1c(COc2ccccc2)nnc1SCC(=O)N/N=C/c1cc(Cl)ccc1O	-3.3	-9.5	5.6	60.5*	-0.9	-0.1
COc1ccc(Cl)cc1NC(=O)c1cccc(S(=O)(=O)Nc2c(C)n(C)n(-c3ccccc3)c2=O)c1	.	.	.	-5.8	.	.
COc1cccc(CNC(=O)[C@@H]2CCCN2C(=O)[C@H]2CCCCN2C(=O)c2c(F)cccc2F)c1	-1.2	5.4	.	.	-5.2	.
CCCCCCn1cc(C(=O)O)c(=O)c2cc(F)c(N3CCN(C)CC3)cc21	2.6	16.1*	.	0.4	-10.8	-9.2
CCc1ccc(S(=O)(=O)/N=C2\C=C(Nc3ccc(O)cc3)C(=O)c3ccccc32)cc1	3.3	-20.0	.	140.1*	8.7	-8.5
COc1cc2c(cc1NC(=O)COC(=O)CNC(=O)c1ccccc1)oc1ccccc12	-0.9	-6.0	-9.6	76.1*	-5.6	4.0
OC[C@@H]1CN(Cc2ccncc2)C[C@H](n2cnc3c(N4CCOCC4)ncnc32)O1	1.2	-0.7	.	.	1.0	.
SMILES	ABHD5-PLIN5 inh	m5-HT2A agonist	TLR4-MyD88 BLA	CRFR2-BP antag	NOD2-RIPK2 inh	TLR9-MyD88 block
CCOC(=O)[C@]12CCC=C1N(Cc1ccc(Cl)cc1Cl)C(=O)[C@H](CC(=O)NCC13CC4CC(CC(C4)C1)C3)C2	8.3	3.0	.	.	-7.2	.
CSc1ccc(CNC(=O)C2CCC(=O)N(CCc3ccc(Cl)cc3)C2)cc1 (stereo not drawn)	-3.4	5.0	.	11.9	-6.5	4.5
COc1ccc(OC)c(S(=O)(=O)N(C)CC(=O)N2CCc3ccccc3C2)c1	-2.8	4.3	-6.1	13.5	4.6	2.9
Cc1ccc(NC(=O)CSc2nnc(Cn3cnc4ccccc43)o2)c(C)c1	4.1	0.2	-11.6	58.9*	-9.5	-0.8
O=C(/C=C/c1cccc([N+](=O)[O-])c1)N1CCN(c2ccccn2)CC1	-3.1	-2.8	.	10.3	-5.0	-2.8
CCc1nc2c(OCc3cc(Cl)cc(Cl)c3)cccn2c1N(C)C(=O)c1cccc(OC)c1	11.4	-5.2	.	.	1.0	.
Oc1cc(-c2ccc(N3CCCCC3)nc2)cc2cccnc12	1.5	-4.8	.	6.5	22.3*	15.5
CC1=C(C(=O)N2CCCCCC2)CC(CC(=O)NCCCCc2ccccc2)C(=O)N1CCC1=CCCCC1 (stereo not drawn)	7.8	-6.6	.	.	1.1	.
COC(=O)[C@@H]1C[C@]2(OC(=O)c3ccccc3)C=CC(=O)C[C@@H]2N1C(=O)OCc1ccccc1	45.4*	-2.6	3.6	-8.7	6.2	-6.2
Cc1ccc(F)cc1C(=O)N1CCOCC1c1cc(C(=O)NCc2ccccc2)no1 (stereo not drawn)	7.2	2.3	.	.	-6.0	.
CCNC(=O)C1(C)CCN(C(=O)c2ccc(C(F)(F)F)cc2)C1 (stereo not drawn)	0.4	8.3	.	.	-9.3	.
Cc1noc(-c2ccccc2)c1NC(=O)Nc1ccc2nc([C@H]3C[C@H](O)[C@@H](CO)O3)[nH]c2c1	-7.7	0.7	.	.	-11.7	.
CC(C)N1C(=O)S/C(=C/c2ccccc2OCc2ccc(C(=O)O)cc2)C1=O	7.5	0.6	-0.5	69.0*	-6.6	-7.5
COc1ccc(-c2c(C)nn3c(N4CCCCCC4)cc(C)nc23)cc1OC	-3.3	3.7	.	55.6*	-2.8	-6.1
CCOc1cc(N(CC)CC)ccc1/C=C(/C#N)c1nc2ccccc2[nH]1	2.0	-3.6	13.2	-170.7	7.9	8.9
COC(=O)C[C@H]1CC[C@@H](NC(=O)Nc2cccc(OC)c2)[C@@H](CO)O1	-6.7	-3.5	.	.	-15.5	.
O=C(COc1ccccc1/C=C\c1nc(O)c([N+](=O)[O-])c(=O)[nH]1)Nc1ccccc1	22.8*	-0.3	-5.6	10.7	-4.3	1.1
CCOC(=O)C1(C)CCCN(C(=O)c2ccc3c(c2)CCO3)C1 (stereo not drawn)	2.4	2.1	.	.	2.3	.
COc1ccc(C2=Nc3ccccc3N(C(=O)c3ccc4c(c3)OCO4)C2C(=O)Nc2c(C)cccc2C)cc1 (stereo not drawn)	16.0	8.5	.	.	-9.7	.
COc1ccc(S(=O)(=O)Oc2ccc3ccccc3c2)cc1	-7.1	1.5	-5.5	33.0	-7.1	1.1
CCOc1ccc(NC(=O)[C@@H](NC(=O)OCc2ccccc2)[C@@H](C)CC)cc1	-1.5	1.1	-14.4	10.9	5.2	-5.1
CCOC(=O)c1cc2c(c(-c3cccc(C#Cc4ccc(OC)c(OC)c4)c3)n1)[C@@H](CCO)N(S(=O)C(C)(C)C)C2 (stereo partly drawn)	-1.4	8.1	.	.	-6.3	.
CC(=O)C1=C(C)NC(SCC(N)=O)=C(C#N)C1c1ccco1 (stereo not drawn)	3.4	-0.1	3.6	2.9	-9.0	3.0
Cc1ccc(N2C(=O)C3C4C=CC(CC4)C3C2=O)cc1[N+](=O)[O-] (stereo not drawn)	-3.0	11.5	.	73.0*	-0.7	-11.8
